Test results as given in the supplement of paper PMC10477191.
± gives the standard deviation of the averaged measurements.

Test system: Drosophila virilis antennal basiconic sensillum AB1
Test: odor-evoked OSN spike response (post minus pre-stimulus); higher = stronger neuronal excitation
Conditions: odor dilution: 10^-4
How it was run: (§1)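 Recordings came from antennal basiconic sensilla of restrained adult flies, taking up to 3 sensilla per fly, with a tungsten electrode placed at the sensillum base. Each odorant was diluted to 10^−4 in mineral oil or DMSO, and 10 µl was loaded onto filter paper. A 500 ms air pulse carried it into a charcoal-filtered, humidified air stream flowing at 1.5 l min^−1. The value reported is the change in spike frequency from a 1-second window before the stimulus to a 1-second window after it, counted in Auto Spike software and averaged across replicate sensilla.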

Row | Structure (SMILES) | odor-evoked OSN spike response [spikes/s]
1 | CCOC(=O)C(C)O (stereo unspecified) [Ethyl lactate] | 128 ± 32
2 | CCOC(C)=O [Ethyl acetate] | 69.2 ± 27
3 | CC(=O)C(C)O (stereo unspecified) [acetoin] | 82.8 ± 39
4 | CCCC(=O)CC [3-hexanone] | 76 ± 7.4
5 | CC(O)C(C)O (stereo unspecified) [2,3-Butanediol] | 71.5 ± 10
6 | CCOC(=O)CC(C)O (stereo unspecified) [Ethyl-3-hydroxybutyrate] | 70.5 ± 24
7 | COC(=O)c1ccccc1O [Methyl salicylate] | 49 ± 22

Test system: Drosophila virilis antennal basiconic sensillum AB2
Test: as above
Conditions: odor dilution: 10^-4
How it was run: as §1

Row | Structure (SMILES) | odor-evoked OSN spike response [spikes/s]
8 | CCOC(C)=O [Ethyl acetate] | 65 ± 20
9 | CCCC(=O)OCc1ccccc1 [benzyl butyrate] | 58.8 ± 31
10 | CCCC(=O)OCC [ethyl butanoate] | 71.9 ± 26
11 | CC(C)OC(=O)c1ccccc1 [isopropyl benzoate] | 45.6 ± 23
12 | C/C=C/C(=O)OCC [Ethyl crotonate] | 47.5 ± 26

Test system: Drosophila virilis antennal basiconic sensillum AB3
Test: as above
Conditions: odor dilution: 10^-4
How it was run: as §1

Row | Structure (SMILES) | odor-evoked OSN spike response [spikes/s]
13 | CCOC(=O)C(C)O (stereo unspecified) [Ethyl lactate] | 156 ± 44
14 | CCCCCOC(C)=O [pentyl acetate] | 121 ± 16
15 | CC(=O)C(C)O (stereo unspecified) [acetoin] | 226 ± 54
16 | CC(O)C(C)O (stereo unspecified) [2,3-Butanediol] | 67.8 ± 30
17 | CCOC(=O)CC(C)O (stereo unspecified) [Ethyl-3-hydroxybutyrate] | 167 ± 54
18 | CCCCCC(=O)OCC [ethyl hexanoate] | 153 ± 23

Test system: Drosophila virilis antennal basiconic sensillum AB6
Test: as above
Conditions: odor dilution: 10^-4
How it was run: as §1

Row | Structure (SMILES) | odor-evoked OSN spike response [spikes/s]
19 | CCOC(=O)C(C)O (stereo unspecified) [Ethyl lactate] | 50 ± 22
20 | COc1ccccc1O [guaiacol] | 73.3 ± 47
21 | C=CC(O)CCCCC (stereo unspecified) [1-octen-3-ol] | 114 ± 44
22 | CCOC(=O)CC(C)O (stereo unspecified) [Ethyl-3-hydroxybutyrate] | 63.2 ± 25

Test system: Drosophila virilis antennal basiconic sensillum AB7
Test: as above
Conditions: odor dilution: 10^-4
How it was run: as §1

Row | Structure (SMILES) | odor-evoked OSN spike response [spikes/s]
23 | CCCCCCO [1-hexanol] | 61.4 ± 22
24 | CCOC(=O)C(C)O (stereo unspecified) [Ethyl lactate] | 52.6 ± 7.5
25 | CCCCC(C)=O [2-hexanone] | 50.8 ± 8.6
26 | CCCCCOC(C)=O [pentyl acetate] | 75.4 ± 13
27 | CCCC(O)CC (stereo unspecified) [3-hexanol] | 57 ± 28
28 | CCCCCC(C)=O [2-heptanone] | 155 ± 25
29 | CCCCC(C)O (stereo unspecified) [2-hexanol] | 61.4 ± 9.6
30 | CCCC(=O)OCC [ethyl butanoate] | 68.8 ± 9.7
31 | CC(O)C(C)O (stereo unspecified) [2,3-Butanediol] | 66.2 ± 17
32 | C=CC(O)CCCCC (stereo unspecified) [1-octen-3-ol] | 106 ± 11
33 | CC(=O)CCC=C(C)C [6-methyl-5-hepten-2-one] | 150 ± 34
34 | CC(C)CCO [Isopentyl alcohol] | 51.2 ± 14
35 | CCOC(=O)CC(C)O (stereo unspecified) [Ethyl-3-hydroxybutyrate] | 85.6 ± 14
36 | CCCCCC(=O)OCC [ethyl hexanoate] | 49 ± 24
